{"source": "PubChem BioAssay (Tox21)", "note": "Activity calls are given as the source filed them. Where a call stands in place of a potency, no number is given. Calls come from the whole dose curve; as a rule, active = well fitted curve in the direction sought with a large enough effect in the repeat runs; inconclusive = weak or mixed curves; inactive = flat fitted curve, though single readings scatter."}
{"assay": "qHTS assay to test for compound auto fluorescence at 460 nm (blue) in HEK293 cells (AID 720678)", "conditions": "blue autofluorescence 405/460 nm; series mostly up to 91.3 µM", "source_text": "National Center for Advancing Translational Sciences [NCATS]\nNIH Chemical Genomics Center [NCGC]\nU.S. Environmental Protection Agency [EPA]\nNational Institutes of Environmental Health Sciences [NIEHS]\nNational Toxicology Program [NTP]\nU.S. Food and Drug Administration [FDA]\nCompound auto fluorescence often interferes with screening of the compound library against various biological targets and signaling pathways. Some of these compounds may have fluorophoric properties. Such properties may interfere with the assay outputs resulting in false positives and/or negatives. To decrease such complications and ensure the compound activities are relevant in terms of biological response, the Tox21 10K compound library was screened for auto fluorescence.\nFrom the fluorophores used as reporter signals in our screening assays, the auto fluorescence equivalencies of compounds against three fluorophores have been evaluated: Triamterene, Fluorescein and Rose Bengal sodium for blue, green and red fluorescence, respectively. The fluorescence intensities were measured using Excitation/Emission wavelengths at 405/460nm, 485/535nm and 540/590nm for blue, green and red labels, respectively. This assay includes the blue fluorescence data.\nTox21 Assay Protocol Summary:\n2,000 HEK293 cells in 5 uL of culture medium containing 10% dialyzed FBS per well were dispensed into black wall/clear bottom 1536-well plates using a Multidrop Combi Dispenser (Thermo Scientific). The assay plates were incubated for 4-5 hr at 37C to allow cell attachment to the well bottom, followed by the transfer of 23 nL compound or DMSO vehicle by a pintool work station (Kalypsys, San Diego, CA). After the assay plates were incubated overnight at 37C and 5% CO2, fluorescence intensities in the assay plates were measured by an Envision (PerkinElmer, Shelton, CT) plate reader using three labels for measuring blue, green and red fluorescence at […] 460, 535 and 590nm respectively."}
{"compound": "COc1ccc(C=O)cc1OC", "Potency": "inactive"}
{"compound": "O=C1Nc2ccc(Cl)cc2C(c2ccccc2)=NC1O", "note": "(stereo not given)", "Potency": "inactive"}
{"compound": "CC1(C)Cc2cccc(O)c2O1", "Potency": "inactive"}
{"compound": "N#Cc1cccnc1", "Potency": "inactive"}
{"compound": "CC(C)Nc1nc(Cl)nc(NC(C)C)n1", "Potency": "inactive"}
{"compound": "CCCCCCCC[N+](C)(CCCCCCCC)CCCCCCCC", "Potency": "inactive"}
{"compound": "Oc1ccc(Cl)cc1Cl", "Potency": "inactive"}
{"compound": "COP(=O)(NC(C)=O)SC", "note": "(stereo not given)", "Potency": "inactive"}
{"compound": "C=CC(=O)OCC(CC)(COC(=O)C=C)COC(=O)C=C", "Potency": "inactive"}
{"compound": "CCCCCCCCCC(CC)c1ccc(S(=O)(=O)O)cc1", "note": "(stereo not given)", "Potency": "inactive"}
{"compound": "C=C(C)C#N", "Potency": "inactive"}
{"compound": "ClC(Cl)(Cl)c1ccccc1", "Potency": "inactive"}
{"compound": "OC(c1ccc(Cl)cc1)(c1cncnc1)c1ccccc1Cl", "note": "(stereo not given)", "Potency": "inactive"}
{"compound": "CNC(=O)CSP(=S)(OC)OC", "Potency": "inactive"}
{"compound": "CS(=O)(=O)NC(=O)c1cc(Oc2ccc(C(F)(F)F)cc2Cl)ccc1[N+](=O)[O-]", "Potency": "inactive"}
{"compound": "CCCCOCCOC(C)=O", "Potency": "inactive"}
{"compound": "CCOP(=S)(OCC)SCn1c(=O)oc2cc(Cl)ccc21", "Potency": "inactive"}
{"compound": "ClCc1ccccn1", "Potency": "inactive"}
{"compound": "CCCCC(C#N)(Cn1cncn1)c1ccc(Cl)cc1", "note": "(stereo not given)", "Potency": "inactive"}
{"compound": "CCNc1nc(Cl)nc(NC(C)(C)C#N)n1", "Potency": "inactive"}
{"compound": "Clc1ccccc1-c1nnc(-c2ccccc2Cl)nn1", "Potency": "inactive"}
{"compound": "COP(=S)(OC)SCn1nnc2ccccc2c1=O", "Potency": "inactive"}
{"compound": "CCCCOC(=O)COC(=O)c1ccccc1C(=O)OCCCC", "Potency": "inactive"}
{"compound": "CCOS(=O)(=O)OCC", "Potency": "inactive"}
{"compound": "CCOP(=S)(OCC)SCSC(C)(C)C", "Potency": "inactive"}
{"compound": "[Cl-].[Cl-].[Cl-].[Fe+3]", "Potency": "inactive"}
{"compound": "O=NN(c1ccccc1)c1ccccc1", "Potency": "inactive"}
{"compound": "CNC(=O)Oc1cccc2c1OC(C)(C)C2", "Potency": "inactive"}
{"compound": "Nc1ccc([N+](=O)[O-])cc1N", "Potency": "inactive"}
{"compound": "Brc1ccc(Br)cc1", "Potency": "inactive"}
{"compound": "C[C@]12CC[C@H]3[C@@H](CCC4=CC(=O)CC[C@@H]43)[C@@H]1CC[C@@H]2O", "Potency": "inactive"}
{"compound": "N#Cc1nn(-c2c(Cl)cc(C(F)(F)F)cc2Cl)c(N)c1S(=O)C(F)(F)F", "note": "(stereo not given)", "Potency": "inactive"}
{"compound": "OCCOCCO", "Potency": "inactive"}
{"compound": "COC(=O)Nc1nc2ccccc2[nH]1", "Potency": "inactive"}
{"compound": "O=C1CCCO1", "Potency": "inactive"}
{"compound": "COc1ccc(O)c(C(C)(C)C)c1", "Potency": "inactive"}
{"compound": "c1ccc2c(c1)Nc1ccccc1S2", "Potency": "inactive"}
{"compound": "NN=C(N)N", "Potency": "inactive"}
{"compound": "CCC[CH2][Sn]([Cl])([Cl])[CH2]CCC", "Potency": "inactive"}
{"compound": "CN(C)c1nc(=O)n(C2CCCCC2)c(=O)n1C", "Potency": "inactive"}
